Reference: PubChem BioAssay (NCATS)
Where “and” joins values, the source holds several entries; their conditions need not be identical. Identical values can stand only once. Results filed as inconclusive are left out. Entries that show only a call come without a potency. Calls of active or inactive are those of the source. The call rests on the fitted dose curve.

Legend:
[1] = Cytotoxicity counterscreen for inhibitors of SARS-CoV-2 cell entry (AID 1645845); further: nearly all actives have a fitted effect of over 50% in size
How it was run: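 Expi293F/hACE2 cells seeded overnight; cpd pin-transferred in DMSO, 1 h preincubation, + media, 48 h 37 C 5% CO2; ATPLite 1step luminescence; normalized to cells and no cells.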

[2] = Primary qHTS to identify inhibitors of SARS-CoV-2 cell entry (AID 1645846); conditions: activity change, negative = inhibition: at 57.1 µM (top of the series) unless noted; further: nearly all actives have a fitted effect of over 45% in size
How it was run: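 Data are normalized to wells receiving SARS-CoV-2-S pseudoparticles and those given bald particles. Entry signal was luciferase luminescence in stable hACE2 Expi293F cells, 48 hr post-infection, after 1 hr compound pretreatment.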

For `CC[C@@]1(c2ccccc2)NC(=O)N(C)C1=O`, the Potency [1] was “inactive”.
With `Cc1nccn1CC1CCc2c(c3ccccc3n2C)C1=O` (configuration not stated) the Potency [1] was “inactive” and the activity change, negative = inhibition [2] was -12.3%.
In the case of `CCc1ccc(CCOc2ccc(CC3SC(=O)NC3=O)cc2)nc1` (configuration not stated), the Potency [1] was “inactive”.
For `NS(=O)(=O)Cc1noc2ccccc12`, the Potency [1] was “inactive” and the Potency [2] was “inactive”.
With `CCC(=O)O[C@H]1[C@H](O[C@@H]2[C@@H](C)[C@H](O[C@H]3C[C@@](C)(OC)[C@@H](O)[C@H](C)O3)[C@@H](C)C(=O)O[C@H](CC)[C@@](C)(O)[C@H](O)[C@@H](C)C(=O)[C@H](C)C[C@@]2(C)O)O[C@H](C)C[C@@H]1N(C)C` the Potency [1] was “inactive”.
With `OCCOCCN1CCN(C(c2ccccc2)c2ccc(Cl)cc2)CC1` (configuration not stated) the Potency [1] was “inactive”.
For `CCOC(=O)[C@H](CCc1ccccc1)N[C@@H](C)C(=O)N1[C@H](C(=O)O)C[C@@H]2CCC[C@@H]21`, the Potency [1] was “inactive”.
For `CC(=O)N[C@@H](CS)C(=O)O`, the Potency [1] was “inactive” and the Potency [2] was “inactive”.
With `CN(CCOc1ccc(NS(C)(=O)=O)cc1)CCc1ccc(NS(C)(=O)=O)cc1` the Potency [1] was “inactive” and the activity change, negative = inhibition [2] was 4.03% and 4.22%.
With `O=c1[nH]cnc2c1ncn2[C@H]1CC[C@@H](CO)O1` the Potency [1] was “inactive” and the Potency [2] was “inactive”.
In the case of `O=C1OCCN1/N=C/c1ccc([N+](=O)[O-])o1`, the Potency [1] was “inactive”.
In the case of `O=C(CCCN1CCC(O)(c2ccc(Cl)cc2)CC1)c1ccc(F)cc1`, the Potency [1] was “inactive”.
For `CNCCc1ccccn1`, the Potency [1] was “inactive” and the Potency [2] was “inactive”.
For `C=C[C@H]1CN2CC[C@H]1C[C@@H]2[C@@H](O)c1ccnc2ccc(OC)cc12`, the Potency [1] was “inactive”.
In the case of `C[n+]1ccccc1/C=N/O`, the Potency [1] was “inactive”.
For `CN(CCOc1ccc(CC2SC(=O)NC2=O)cc1)c1ccccn1` (configuration not stated), the Potency [1] was “inactive”.
